Only some compounds are listed: those with a hit (about 13% of all), similar ones and a draw of the others.
CHOP inhibitor – blocks CHOP induction under ER stress; 220,000 tested, 3.8% active; inhibition, % at 10 µM; CHO-K1 CHOP-promoter luciferase, tunicamycin-induced, 15-18 h;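 active = compounds that reduced the stress-induced luciferase reporter signal by more than about 70% of percent inhibition, limit read from the data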
WT yeast gro inh – growth inhibition of WT yeast, mitochondrial fusion screen; mitochondrial fusion phenotypic screen, WT strain; inhibition, % at 10 µM; 190,000 tested, 2.1% active; in the data active = inhibition above about 58%; tested in S. cerevisiae
RAM network inh – inhibitors of the yeast RAM network; S. cerevisiae dse1pr::URA3 reporter, 5-FOA growth OD615, 2 d; analog-sensitive cbk1-as2 kinase mutant strain; inhibition, % at 50 µM; 190,000 tested, 1.8% active;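 active = inhibition above a set limit, 3 SD over mean compound inhibition, cut at about 8.4% in these data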;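 also: inhibition rescues growth on 5-FOA so higher OD means more RAM inhibition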
L major viab – reduces viability of Leishmania major promastigotes; resazurin fluorescence viability; inhibition, % at 10 µM; 200,000 tested, 9% active; in the data active = inhibition above about 50%;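 also: promastigotes grown with compound for 44 hours at 28 °C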
A number is an active result; i = inactive; nt = no result shown.

SMILES | CHOP inhibitor | WT yeast gro inh | RAM network inh | L major viab
CC(=O)Nc1ccc(-c2csc(NCc3ccco3)n2)cc1 | i | i | i | i
O=C(OCC#CCSc1nnc(-c2ccccc2)o1)c1ccco1 | i | i | i | i
COc1ccc(/C=N/NC(=O)CC2N=C(Cc3ccccc3)NNC2=O)cc1OC (stereo not given) | i | i | i | i
Cn1c(Cl)c(/C=N/OC(=O)c2ccc(Cl)cc2)c2ccccc21 | i | i | i | i
Cc1ccc(S(=O)(=O)N(C)C)cc1NC(=O)c1ccc2ccccc2n1 | i | nt | nt | nt
CCN(CC)C(=O)Nc1ccc(Br)cc1 | i | i | i | i
O=C(Nc1ccc(NC(=O)C2CC2)nc1)c1ccco1 | i | i | i | i
CCCCOc1ccc(C(=O)N/C(=C\c2cccc([N+](=O)[O-])c2)C(=O)OCCC)cc1 | i | i | i | i
CS(=O)(=O)N1CCN(C(=O)Cc2ccccc2Cl)CC1 | i | i | i | i
Cc1cccc(Nc2nc(-c3c(C)nc4ccccn34)cs2)c1 | 77 | i | i | i
Cc1ccc(S(=O)(=O)Nc2ccc(Oc3cccnc3)nc2)cc1 | i | nt | nt | nt
CCCn1c(N2CCN(Cc3ccc(Cl)cc3)CC2)nc2ccccc21 | i | i | i | 55
CCOCCCNC(=O)C(c1ccc(C)cc1)N(Cc1cccs1)C(=O)c1ccccc1O (stereo not given) | i | i | i | i
COc1ccc(C(=O)CSc2nnc(-c3ccco3)c(-c3ccco3)n2)cc1 | i | i | i | 99
Cc1ccc([N+](=O)[O-])cc1NC(=S)NC(=O)c1cccs1 | i | i | i | i
Cc1cc(C(=O)CSc2nnc(-c3cccs3)n2Cc2ccccc2)c(C)n1C | i | i | i | i
COc1cc(/C=C/c2noc(-c3ccccc3O)n2)cc(OC)c1OC | i | i | i | i
CN1CCC(Oc2ccccc2Sc2ccc(C(F)(F)F)cc2)CC1 | i | i | i | 99.2
CCOC(=O)c1cccnc1SCC(=O)N(CC)c1cccc(C)c1 | i | i | i | 91
O/N=C/c1ccccc1OCc1ccccc1Cl | i | i | i | i
CN(C)S(=O)(=O)c1cccc(NC(=S)NCCCn2ccnc2)c1 | i | i | i | i
COc1ccccc1Cn1c(/C=C/c2ccccc2)nc2ccccc21 | i | 79 | i | i
COc1cc2cc(CN(C(=O)NC3CCCCC3)C3CCCC3)c(=O)[nH]c2cc1OC | i | i | i | i
Cc1c(NC(=O)c2nn3c(C(F)(F)F)cc(-c4ccccc4)nc3c2Br)c(=O)n(-c2ccccc2)n1C | i | i | 8.6 | i
N#Cc1nc(-c2ccc(F)cc2)oc1NCc1ccccc1 | 82 | i | i | i
SMILES | CHOP inhibitor | WT yeast gro inh | RAM network inh | L major viab
CN(C)CCCn1c(NCc2ccc3c(c2)OCO3)nc2ccccc21 | i | i | i | 66
COc1ccc(CC(=O)Nc2ccc3c(C)cc(=O)oc3c2)cc1OC | i | i | i | 63.9
Cc1cc(NC(=O)c2ccc([N+](=O)[O-])o2)ccc1NC(=O)c1ccco1 | i | i | i | 99.8
Fc1ccccc1CSc1nc2ccccc2[nH]1 | i | i | i | 90.8
COc1ccccc1C1c2[nH]c3ccccc3c2CCN1Cc1ccc(NC(C)=O)s1 (stereo not given) | i | nt | nt | nt
O=S(=O)(NCc1ccc2c(c1)OCO2)c1cccc(S(=O)(=O)N2CCOCC2)c1 | i | i | i | i
O=C(O)c1ccccc1SCC(=O)N1c2ccccc2Sc2ccccc21 | i | i | 11 | i
N#Cc1cccc(NC(=O)COC(=O)CCc2nc3ccccc3c(=O)[nH]2)c1 | i | i | i | i
CSc1ccccc1OC1CCN(Cc2ccccc2)CC1 | i | i | i | i
Cc1nc(NC(=O)CSc2nnc(N)s2)c(Cl)cc1Cl | i | i | i | i
C=CCNC(=O)COC(=O)c1ccc(Cl)c(S(=O)(=O)N(Cc2ccccc2)c2ccccc2)c1 | i | i | i | i
Cc1ccc(-n2ncc3c(=O)n(CC(=O)N4CCN(c5ccccc5)CC4)cnc32)cc1 | 82 | i | i | i
CN1CCN(S(=O)(=O)Cc2ccc(Cl)cc2)CC1 | i | nt | nt | nt
Cc1ccnc(NC(c2cccnc2)c2ccc3cccnc3c2O)c1 (stereo not given) | i | i | i | 98
CCOc1cc2c(cc1C(C)(C)C)NC(=O)CS2 | 85 | i | i | i
S=C(Nc1ccc(Nc2ccccc2)cc1)Nc1ccccn1 | i | 81 | i | i
COc1ccc(S(=O)(=O)NCC(c2cccnc2)N2CCN(c3ccc(F)cc3)CC2)cc1C (stereo not given) | i | i | i | 96
O=C(/C=C/c1ccccc1)NC(NC(=S)Nc1cccc(O)c1)C(Cl)(Cl)Cl (stereo not given) | i | i | i | 93
O=C(CCNc1cccc(C(F)(F)F)c1)c1ccco1 | i | i | i | 85
Cc1ccccc1N1CCN(C(=S)c2ccccc2)CC1 | i | i | i | 57.2
CCOc1ccc(CCNC(=O)COC(=O)c2ccc(OC)c(OC)c2OC)cc1OCC | i | i | i | 66
O=C1ON=C(c2ccccc2)/C1=C/c1ccc(-c2ccccc2[N+](=O)[O-])o1 | 104 | i | i | 100
Cc1cccc(NC(=O)C(=O)NCCCc2ccccc2)c1 | i | i | i | i
COc1ccc([N+](=O)[O-])cc1/C=N/NC(=O)CNC(=O)c1cccc(F)c1 | i | i | i | 98
Cc1cc(Cl)cc(Cl)c1CNc1c([N+](=O)[O-])c(=O)oc2ccccc12 | i | i | i | i
SMILES | CHOP inhibitor | WT yeast gro inh | RAM network inh | L major viab
CCN(CC)S(=O)(=O)c1ccc(N2CCOCC2)c(NC(=O)Cc2ccc(Cl)cc2)c1 | i | i | i | 50
CCn1nc2cc(C(=O)NCC34CC5CC(CC(C5)C3)C4)ccc2c1OC | i | i | i | 51.1
O=C(Nc1ccccc1N1CCOCC1)C1(c2ccc(Cl)cc2)CCC1 | i | i | 9.2 | i
Cc1noc(C)c1S(=O)(=O)N(CC(=O)O)c1ccc2c(c1)OCO2 | i | i | i | i
COc1ccc(CNCC(=O)Nc2ccccc2-n2cccc2)cc1 | i | i | i | i
Cc1[nH]n(C2=NCCS2)c(=O)c1N=Nc1ccccc1 | i | i | i | 80
Cc1cc(C)c(NC(=O)COc2nc3ccccc3nc2C)c(C)c1 | i | i | i | i
Nc1nc(Nc2ccc(Cl)cc2)nc(NCc2ccco2)c1[N+](=O)[O-] | 86 | nt | nt | nt
COCc1ccc(CN2CCCC(CO)(Cc3ccccc3)C2)o1 (stereo not given) | i | i | i | i
NC(=O)Cn1nnc(-c2ccc(CN3CCCCC3)cc2)n1 | i | i | i | i
S=c1nc(SCc2ccccc2)[nH]c2ccccc12 | i | 62 | i | i
COc1ccc(NC(=S)N(CCc2c(C)[nH]c3ccccc23)Cc2ccco2)cc1 | i | i | i | i
Cc1cccc(/C(N)=N/OC(=O)CCc2ccccc2)c1 | i | i | i | i
CCCCC(=O)NC(c1cccs1)c1cc(Cl)c2cccnc2c1O (stereo not given) | 97.2 | i | i | 98.5
CC(=O)Nc1nc2ccccc2n1Cc1ccccc1Cl | i | nt | nt | nt
CCc1ccc(C(=O)NC(CCSC)C(=O)OC)cc1 (stereo not given) | i | i | i | i
CC1(C)CC(=O)/C(=C(\O)c2ccccc2)C(=NCCc2ccccc2)C1 | i | i | i | i

Bioassay records (PubChem)
